The supplement of paper PMC8728848
About 410 targets per protein were measured; listed, in parts, are those with the strongest signals and a random draw of the rest.

How the values were obtained:
Assay in all cases: glycan array binding signal (z-score within array); higher = stronger binding
Conditions in all cases: glycan notation: IUPAC condensed, linker removed
[1] = target: GlcNAc(b1-3)Gal(b1-4)Glc
In short: (§1)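 Glycan array data came from 3228 arrays in the Consortium for Functional Glycomics database, and only arrays with an available protein sequence were kept. Glycan names were put into IUPAC-condensed notation, and columns mapping to the same glycan were averaged. The binding signal is a within-array Z-score, averaged across arrays of one protein sequence run at different concentrations or buffers and across linkers. A negative Z-score can be read as non-binding.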

[2] = target: GlcNAc(b1-3)Gal(b1-4)GlcNAc(b1-3)Gal(b1-4)GlcNAc(b1-3)Gal(b1-4)GlcNAc(b1-2)Man(a1-3)[GlcNAc(b1-3)Gal(b1-4)GlcNAc(b1-3)Gal(b1-4)GlcNAc(b1-3)Gal(b1-4)GlcNAc(b1-2)Man(a1-6)]Man(b1-4)GlcNAc(b1-4)[Fuc(a1-6)]GlcNAc
In short: as §1

[3] = target: GlcNAc(b1-6)Gal(b1-4)GlcNAc
In short: as §1

[4] = target: Kdn(a2-3)Gal(b1-4)GlcNAc
In short: as §1

[5] = target: Neu5Ac(a2-3)Gal(b1-3)GlcNAc
In short: as §1

[6] = target: Neu5Ac(a2-3)Gal(b1-3)GlcNAc(b1-3)Gal(b1-4)GlcNAc
In short: as §1

[7] = target: Neu5Ac(a2-3)Gal(b1-3)[Fuc(a1-4)]GlcNAc
In short: as §1

[8] = target: Neu5Ac(a2-3)Gal(b1-4)GlcNAc(b1-2)Man
In short: as §1

[9] = target: Neu5Ac(a2-3)Gal(b1-4)GlcNAc(b1-3)Gal(b1-4)GlcNAc(b1-3)Gal(b1-4)GlcNAc(b1-2)Man(a1-3)[Neu5Ac(a2-3)Gal(b1-4)GlcNAc(b1-3)Gal(b1-4)GlcNAc(b1-3)Gal(b1-4)GlcNAc(b1-2)Man(a1-6)]GalNAc
In short: as §1

[10] = target: Neu5Ac(a2-3)Gal(b1-4)[Fuc(a1-3)]GlcNAc(b1-6)[Gal(b1-3)]GalNAc
In short: as §1

[11] = target: Neu5Ac(a2-3)Gal(b1-4)[Fuc(a1-3)]GlcNAc6S
In short: as §1

[12] = target: Neu5Ac(a2-6)Gal(b1-3)GlcNAc(b1-3)[Gal(b1-4)GlcNAc(b1-6)]Gal(b1-4)Glc
In short: as §1

[13] = target: Neu5Ac(a2-6)Gal(b1-4)GlcNAc(b1-2)Man(a1-3)[Neu5Ac(a2-6)Gal(b1-4)GlcNAc(b1-2)Man(a1-6)]Man(b1-4)GlcNAc(b1-4)GlcNAc
In short: as §1

[14] = target: Neu5Ac(a2-8)Neu5Ac(a2-3)[GalNAc(b1-4)]Gal(b1-4)Glc
In short: as §1

[15] = target: Neu5Ac(a2-8)Neu5Ac(a2-8)Neu5Ac
In short: as §1

B1: CC1G-10077 (Coprinopsis cinerea), A8NDT7 (protein)
chain: MALNEGVYWIRNSRFTNKVLDLDAANVAKGTSILDFNEHGTFNENHNQLWIVERFQSRDTYLIRSVHSNLVLDLSQGLSANGTPILCWTQHGGTNQQWRIEWVKDDNKTPLYRIVSVATGTAISHNEDDSSAYTVAWSVDDGPKQLWSFDPFVTPLLYRLRVKSTSRVLDLAAASADNGTLALAWEQHTAITKRNQLWWLPYRSGAEEYTIQCLETSTVADLSGGNSGNGTPIYGWQSHGGRNQQWKFEPTSDSGDYYHIKNVEGGSVMDAYMNDSQKRVGGWSNNGGDNQKWLLDPLPSPGPGWVLIQNGGTGKFLCSTPSGDIGTADGPETVYDYSVQWRFIQREYTGVYHVVNRATGAYLRQIGTSMPSIGLAEENDDELKDWWMLETYDNSEIGLASIISRWTGNVLDHYGGVSVQALDNNTENSYRSWAIIPARDWLTSFSLVNGQGGLCLAAQYAREETRLSTTANVNDFHAQWVFRKPSGSSGYTIQNKYNNHYVGGTSARWELVVCCNKYFGIRNTSTQKYLAIEDGQVTFQDQDMTDRKQCWELCSGRATDTSGNDYDLIYMDDDLLEVMIPWVGDKQGDLKHYIEKRATKKPPKDKGGWQLPAAGLIKKPKFNDIRQLLQELIEQWEWDVVNEEREQIQTLVSIDEAEARRLLGRRPHPDIVAAYQRSRSSTLFRIDRQGYFNIAGDRYVNIQGQYGDDSYFHIALPVGVRFGREQIRRFLRDSLDRSTSVTITPTTCKPPSGGPDYNRDPDSDGDNSWIKWTIAVVGTSAIKHSEL
B1 was tested, and the “glycan array binding signal (z-score)” value [1] was -0.371, the “glycan array binding signal (z-score)” value [2] was -0.141 and the “glycan array binding signal (z-score)” value [3] was 3.18. The “glycan array binding signal (z-score)” value [4] was -0.466, the “glycan array binding signal (z-score)” value [5] was -0.452 and the “glycan array binding signal (z-score)” value [6] was -0.476. The “glycan array binding signal (z-score)” value [7] was -0.473, the “glycan array binding signal (z-score)” value [8] was -0.331 and the “glycan array binding signal (z-score)” value [9] was -0.417. The “glycan array binding signal (z-score)” value [10] was -0.37, the “glycan array binding signal (z-score)” value [11] was -0.468 and the “glycan array binding signal (z-score)” value [12] was 0.306. The “glycan array binding signal (z-score)” value [13] was -0.326, the “glycan array binding signal (z-score)” value [14] was -0.233 and the “glycan array binding signal (z-score)” value [15] was -0.448.
